Reference: PubChem BioAssay (NCATS)
Where “and” joins values, the source holds several entries; their conditions need not be identical. Equal entries are not always repeated. Results filed as inconclusive are left out. Calls of active or inactive are those of the source. Unless noted, the call rests on the fitted dose curve; in most records, active means well fitted curve in the direction sought with a large enough effect; inconclusive means small, poorly fitted or top-dose-only effect, or another doubt; inactive means no such curve, though single readings can be large; an effect the other way counts as inactive or inconclusive.

Key:
[1] = Cell Viability - BJ (AID 421; calls by dose curve;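 further: potency means the concentration at half of the fitted maximal effect; cells exposed to compound for 40 hours at 37 °C before readout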); details: BJ fibroblast viability, qHTS
How it was run: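 Cytotoxicity as drop in intracellular ATP (CellTiter-Glo, 20 min RT) after 40 hr compound exposure of BJ fibroblasts at 37 °C. Titrations scaled between DMSO and 100 uM tamoxifen, Hill-fitted for AC50.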

[2] = Cell Viability - Mesenchymal (AID 546); details: mesenchymal cells viability, qHTS; series mostly up to 91.7 µM;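 further: cells exposed to compound for 40 hours before reading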; further: potency means the concentration at half of the fitted maximal effect
How it was run: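 Human kidney mesenchymal cells from normal renal glomeruli, 1000 cells/well, rested 5 hr at 37 °C, then treated 40 hr at 37 °C in complete medium. Cellular ATP read by CellTiter-Glo luminescence; AC50 from Hill-equation fits.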

[3] = Cellular Toxicity (caspase-3) HepG2 (AID 654); details: HepG2 caspase-3 activation, luminescence, 0% = DMSO only, 100% = tamoxifen; series mostly up to 92.2 µM;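 further: cells exposed to compound for 16 hours before reading; 0% = DMSO alone and 100% = caspase signal from 100 µM tamoxifen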
How it was run: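 Cells plated 5 hr at 37 °C, compound added, incubated 16 hr at 37 °C. Caspase-Glo 3/7 reagent followed, 20 min at room temperature, then luminescence read. Activation scored as signal increase; AC50 from Hill fit.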

[4] = Cellular Toxicity (caspase-3) HUV-EC-C (AID 656); details: HUV-EC-C cells, caspase-3 activation (apoptosis), vehicle = 0, 100 µM tamoxifen = 100%; series mostly up to 92.2 µM
How it was run: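 Luminescent caspase-3/7 activation (aminoluciferin substrate cleavage) in HUV-EC-C cells after 16 hr compound exposure, 37°C. Signal normalized to DMSO basal and 100 uM tamoxifen as 100%; AC50 from concentration-response fitted with the Hill equation.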

[5] = Cellular Toxicity (caspase-3) BJ (AID 658); details: BJ fibroblasts, luminescence, normalized: DMSO 0%, staurosporine 100%; series mostly up to 91.7 µM;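 further: cells exposed to compound for 16 hours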
How it was run: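 BJ human foreskin fibroblasts, 1000 cells/well, treated 16 hours at 37 °C in complete medium; caspase 3/7 activity by Caspase-Glo luminescence after 1 hr at room temperature. Normalized to DMSO and 10 uM staurosporine; AC50 from Hill fits.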

[6] = Cellular Toxicity (caspase-3) MRC-5 (AID 659); details: MRC-5 cells, luminescence, normalized: DMSO 0%, 10 µM staurosporine 100%; series mostly up to 91.7 µM
How it was run: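 MRC-5 human normal lung fibroblasts, 1500 cells/well, treated 16 h at 37 °C in complete medium. Caspase 3/7 measured by Caspase-Glo luminescence after 1 h at room temperature. Normalized to DMSO and 10 uM staurosporine; AC50 from Hill fit.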

[7] = Cellular Toxicity (caspase-3) SK-N-SH (AID 661); details: SK-N-SH caspase-3 activation, qHTS; series mostly up to 91.7 µM;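 further: cells exposed to compound for 16 hours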
How it was run: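 Human neuroblastoma SK-N-SH, 1500 cells/well, 5 hr pre-incubation, then compound 16 hr, 37 °C. Caspase-Glo 3/7 reagent, 1 hr RT, luminescence. Norm. to DMSO/10 uM staurosporine; Hill-fit AC50.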

[8] = Cellular Toxicity (caspase-3) Hek293 (AID 664); details: HEK293 caspase-3 activation, DMSO = 0%, 100 µM tamoxifen = 100%; at 92.2 µM (top of the series);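 further: cells exposed to compound for 16 h at 37 °C before readout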
How it was run: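 Cells plated, 5 hr at 37 °C; compounds added; 16 hr at 37 °C; Caspase-Glo 3/7 reagent, 20 min RT; luminescence read. Activation expressed relative to DMSO and 100 uM tamoxifen, AC50 by Hill model.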

[9] = MultiTox-Fluor Cytotoxicity Assay - LYMP1-001 - Dead Cells (AID 946); details: LYMP1-001 lymphoblastoid cells, dead-cell protease fluorescence; series mostly up to 92.2 µM
How it was run: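 Cytotoxicity as increased dead-cell protease fluorescence (bis-AAF-R110, 485/520 nm), read 60 min after MultiTox-Fluor reagent. Human lymphoblastoid line exposed 16 h; Hill-fitted AC50, with DMSO as 0% and 15 uM tetraoctylammonium bromide as 100%.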

[10] = Cell Viability - LYMP1-002 - Assay at 16 hr (AID 948); details: LYMP1-002 lymphoblastoid cell viability; series mostly up to 92.2 µM;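 further: 0% = DMSO alone and full effect = 92 µM tetraoctylammonium bromide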
How it was run: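 LYMP1-002 human lymphoblastoid cells, 2500/well; 5 hr 37 C; cpd 16 hr 37 C; CellTiter-Glo 30 min RT; luminescence (ATP). Concentration-response, Hill-fit AC50. Pos ctrl tetraoctylammonium bromide.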

[11] = MultiTox-Fluor Cytotoxicity Assay - LYMP1-002 - Live Cells (AID 955); details: LYMP1-002 lymphoblastoid live-cell protease fluorescence viability; series mostly up to 46.1 µM;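 further: cells exposed to compound for 16 hours; on the % scale 0 is the no-effect control and ±100 the full control effect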
How it was run: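 Read-out is live-cell protease activity (cell-permeant GF-AFC substrate, fluorescence Ex/Em=405/510), where a decrease indicates acute toxicity. Human lymphoblastoid cells were treated 16 hours at 37 C in a concentration series, and AC50 values came from standard Hill modelling.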

[12] = MultiTox-Fluor Cytotoxicity Assay - LYMP1-003 - Dead Cells (AID 961); details: LYMP1-003 lymphoblastoid cells, dead-cell protease fluorescence; series mostly up to 92.2 µM; further: nearly all actives have a fitted effect of over 70% in size
How it was run: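 Dead-cell protease release, detected as bis-AAF-R110 fluorescence at 485/520 nm, was measured in LYMP1-003 cells after 16 h compound treatment at 37 C. AC50 values came from Hill-modeled qHTS curves normalized to DMSO (0%) and 15 uM tetraoctylammonium bromide (100%).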

[13] = MultiTox-Fluor Cytotoxicity Assay - LYMP1-003 - Live Cells (AID 962); details: LYMP1-003 lymphoblastoid cells, MultiTox-Fluor live-cell protease fluorescence; series mostly up to 92.2 µM;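 further: cells exposed to compound for 16 hours at 37 °C; 0% = DMSO only and full loss = 92 µM tetraoctylammonium bromide; cytotoxic hits lower the live-cell protease signal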
How it was run: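 qHTS, 1536-well; 2500 cells/well LYMP1-003; 5 hr 37 C settle; cpd 16 hr 37 C; MultiTox-Fluor reagent 60 min RT; live-cell protease fluor. 405/510; Hill-fit AC50; tetraoctylammonium bromide pos. ctrl.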

[14] = Cell Viability - LYMP1-003 - Assay at 24 hr (AID 963); details: LYMP1-003 lymphoblastoid cell viability; series mostly up to 92.2 µM;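 further: plate controls were DMSO only for no effect and tetraoctylammonium bromide positive control for full effect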
How it was run: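 Cells seeded at 2500/well, 5 hr at 37 C; compounds added; 24 hr at 37 C; CellTiter-Glo added, 30 min room temperature; luminescence read. Decrease in ATP taken as cytotoxicity, AC50 from Hill modelling.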

[15] = Cell Viability - LYMP2-003 (AID 965); details: LYMP2-003 lymphoblastoid cell viability; series mostly up to 92.2 µM;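 further: cells exposed to compounds for 24 h before reading; nearly all actives have a fitted effect of over 50% in size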; further: potency means the concentration at half of the fitted maximal effect
How it was run: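 CellTiter-Glo luminescence (cellular ATP) after 24 h compound exposure at 37 C in complete medium; 2500 cells/well, 5 h settling beforehand. Concentration-response fitted to standard Hill equation for AC50. Tetraoctylammonium bromide served as positive control.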

[16] = Cell Viability - LYMP2-025 (AID 976); details: LYMP2-025 lymphoblastoid cell viability; series mostly up to 92.2 µM; further: potency means the concentration at half of the fitted maximal effect
How it was run: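 Seed 2500 LYMP2-025 cells/well; 5 hr at 37 C; add compound; 24 hr at 37 C; add CellTiter-Glo; 30 min RT; read luminescence. AC50 from Hill-modelled concentration-response.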

[17] = Cell Viability - LYMP2-016 (AID 984); details: LYMP2-016 lymphoblastoid cell viability, qHTS; series mostly up to 92.2 µM;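 further: cells exposed to compound for 24 hours at 37 °C; nearly all actives have a fitted effect of over 55% in size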; further: potency means the concentration at half of the fitted maximal effect
How it was run: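 qHTS, 1536-well: 2500 LYMP2-016 cells/well, 5 hr 37 C, compound added, 24 hr 37 C, CellTiter-Glo 30 min RT, luminescence. Tetraoctylammonium bromide positive control. AC50 via Hill fit.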

[18] = Cell Viability - LYMP2-026 (AID 989); details: LYMP2-026 lymphoblastoid cell viability, qHTS; series mostly up to 92.2 µM; further: nearly all actives have a fitted effect of over 50% in size; further: potency means the concentration at half of the fitted maximal effect
How it was run: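 Luminescent ATP signal (CellTiter-Glo, 30 min room temperature) measures viable lymphoblastoid cells after 24 hr compound treatment at 37 C. Decreased ATP reflects acute toxicity; AC50 values come from Hill-equation modeling.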

[19] = qHTS Assay for Identification of Small Molecule Inducers of Hypoxia Response (AID 2120; active means well fitted curve in the direction sought with a large enough effect in the signal ratio, with a control signal flat, not every such curve was filed as active; the % refers to the signal ratio; further: potency means the concentration at half of the fitted maximal effect; on activation: 0% is about no effect); details: hypoxia response reporter cells, beta-lactamase ratio readout; series mostly up to 104 µM
How it was run: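 ME-180 HRE-bla cells plated in Opti-MEM/0.5% dialyzed FBS, rested 4-5 h, then dosed with compound titrations by pin tool. After 17 h at 37 degrees C, CCF4 dye loaded 2.5 h at RT; 460/530 nm ratio gave %Activity and AC50.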

[20] = target: Peroxisome proliferator-activated receptor alpha (Homo sapiens) (UniProt Q07869); assay: qHTS assay for small molecule agonists of the peroxisome proliferator-activated receptor alpha (PPARalpha) signaling pathway (AID 651778); details: PathHunter PPARalpha complementation, chemiluminescence, 6 h; stronger effect = higher value; further: % of control where 0% means no effect
Chain of Peroxisome proliferator-activated receptor alpha (Homo sapiens) (Q07869 whole entry, looked up, the tested form may be a part): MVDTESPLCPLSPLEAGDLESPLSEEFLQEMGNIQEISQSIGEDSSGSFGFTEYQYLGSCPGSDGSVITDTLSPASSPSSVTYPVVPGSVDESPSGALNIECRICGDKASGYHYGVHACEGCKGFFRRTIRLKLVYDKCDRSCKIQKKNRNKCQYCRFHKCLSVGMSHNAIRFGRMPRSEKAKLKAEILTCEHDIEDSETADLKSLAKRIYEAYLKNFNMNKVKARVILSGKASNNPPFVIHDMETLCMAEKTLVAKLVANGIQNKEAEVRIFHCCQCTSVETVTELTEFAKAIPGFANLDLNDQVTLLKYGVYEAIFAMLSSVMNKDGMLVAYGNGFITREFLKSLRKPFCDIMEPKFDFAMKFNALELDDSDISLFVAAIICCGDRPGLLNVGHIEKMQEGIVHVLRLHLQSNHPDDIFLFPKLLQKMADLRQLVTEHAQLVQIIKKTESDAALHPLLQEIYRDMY
How it was run: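 Enzyme-fragment complementation assay in which ligand-bound PPARalpha translocates and forms an active enzyme that generates chemiluminescence. Cells were plated overnight, exposed to compound for 6 hr at 37 C, and then given detection reagent for 60 min at room temperature.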

Brc1ccc(Oc2ccc(Br)cc2Br)c(Br)c1
inactive: Potency [1] > 92 µM | Potency [2] | outcome [3] | outcome [4] | outcome [5] | outcome [6] | Potency [7] | caspase-3 activation [8] 19.3% | outcome [9] | outcome [10] | outcome [11] | Potency [12] | outcome [13] | outcome [14] | Potency [15] | Potency [16] | Potency [17] | Potency [18] | Potency [19] | max response [20] 6.57%

c1ccc2c(c1)-c1cccc3c1c-2cc1ccccc13
active: Potency [19] 44.7 µM

C=CC(=O)OCCO
inactive: Potency [1] > 92 µM | Potency [2] | outcome [3] | outcome [4] | outcome [5] | outcome [6] | Potency [7] | caspase-3 activation [8] 2.01% | outcome [9] | outcome [10] | outcome [11] | Potency [12] | outcome [13] | outcome [14] | Potency [16] | Potency [17] | Potency [18] | Potency [19] | max response [20] 5.17%
active: Potency [15] 50.1 µM

[C-]1=CC=CC1.[C-]1=CC=CC1.[Cl-].[Cl-].[Ti+4]
inactive: Potency [2] | outcome [3] | outcome [4] | outcome [5] | outcome [6] | Potency [7] | caspase-3 activation [8] 3.8% | outcome [9] | Potency [12] | Potency [19] | max response [20] 0.688%

Nc1ccc(-c2ccc(N)c(Cl)c2)cc1Cl
inactive: outcome [3] | outcome [4] | outcome [5] | outcome [6] | Potency [7] | caspase-3 activation [8] 4.67% | outcome [9] | outcome [11] | outcome [14] | Potency [15] | Potency [16] | Potency [17] | Potency [19] | max response [20] -4.73% and -2.04%
active: Potency [2] 31.6 µM

N#C/C=C/C#N
inactive: outcome [3] | outcome [4] | outcome [5] | outcome [6] | Potency [7] | caspase-3 activation [8] -2.32% | outcome [9] | outcome [10] | outcome [11] | Potency [12] | outcome [13] | outcome [14] | Potency [19] | max response [20] -6.4%
active: Potency [15] 20 µM | Potency [16] 50.1 µM | Potency [17] 39.8 µM | Potency [18] 39.8 µM

O=[N+]([O-])c1cccc(CCl)c1
inactive: Potency [2] | outcome [3] | outcome [4] | outcome [5] | outcome [6] | Potency [7] | caspase-3 activation [8] -1.48% | outcome [9] | outcome [10] | outcome [11] | Potency [12] | outcome [13] | outcome [14] | Potency [15] | Potency [16] | Potency [17] | Potency [18] | Potency [19] | max response [20] 0.189%

Oc1cc(Cl)c(Cl)c(Cl)c1
inactive: Potency [2] | outcome [3] | outcome [4] | outcome [5] | outcome [6] | Potency [7] | caspase-3 activation [8] 11.5% | outcome [9] | outcome [10] | outcome [11] | Potency [12] | outcome [13] | outcome [14] | Potency [19] | max response [20] -3.78%

Oc1cc(Cl)c(Cl)c(Cl)c1Cl
inactive: Potency [2] | outcome [3] | outcome [4] | outcome [5] | outcome [6] | Potency [7] | caspase-3 activation [8] 8.07% | outcome [9] | outcome [10] | outcome [11] | Potency [12] | outcome [13] | outcome [14] | Potency [15] | Potency [16] | Potency [17] | Potency [18] | Potency [19] | max response [20] 0.278%

Clc1ccc(C(c2ccccc2Cl)C(Cl)(Cl)Cl)cc1 (configuration not stated)
inactive: Potency [1] > 92 µM | Potency [2] | outcome [3] | outcome [4] | outcome [5] | outcome [6] | Potency [7] | outcome [9] | outcome [10] | outcome [11] | Potency [12] | outcome [13] | outcome [14] | Potency [15] | Potency [16] | Potency [17] | Potency [18] | Potency [19] | max response [20] 3.12%

CN(C)c1ccc(N=Nc2ccccc2)cc1
inactive: Potency [1] > 92 µM | Potency [2] | outcome [3] | outcome [4] | outcome [5] | outcome [6] | Potency [7] | caspase-3 activation [8] -8.79% | outcome [9] | outcome [10] | outcome [11] | Potency [12] | outcome [13] | outcome [14] | Potency [15] | Potency [16] | Potency [17] | Potency [18] | Potency [19] | max response [20] -12.4%
